Assays:
[1] = biological target: Sphingosine kinase 1 (Homo sapiens) (UniProt Q9NYA1); settings: at 1 µM;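 note: mean SPHK1 inhibition value reported from the GSK PKIS kinase panel screen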
[2] = biological target: T1, Sphingosine kinase 2 (Homo sapiens) (UniProt Q9NRA0); settings: at 0.1 µM
T1 sequence (whole entry): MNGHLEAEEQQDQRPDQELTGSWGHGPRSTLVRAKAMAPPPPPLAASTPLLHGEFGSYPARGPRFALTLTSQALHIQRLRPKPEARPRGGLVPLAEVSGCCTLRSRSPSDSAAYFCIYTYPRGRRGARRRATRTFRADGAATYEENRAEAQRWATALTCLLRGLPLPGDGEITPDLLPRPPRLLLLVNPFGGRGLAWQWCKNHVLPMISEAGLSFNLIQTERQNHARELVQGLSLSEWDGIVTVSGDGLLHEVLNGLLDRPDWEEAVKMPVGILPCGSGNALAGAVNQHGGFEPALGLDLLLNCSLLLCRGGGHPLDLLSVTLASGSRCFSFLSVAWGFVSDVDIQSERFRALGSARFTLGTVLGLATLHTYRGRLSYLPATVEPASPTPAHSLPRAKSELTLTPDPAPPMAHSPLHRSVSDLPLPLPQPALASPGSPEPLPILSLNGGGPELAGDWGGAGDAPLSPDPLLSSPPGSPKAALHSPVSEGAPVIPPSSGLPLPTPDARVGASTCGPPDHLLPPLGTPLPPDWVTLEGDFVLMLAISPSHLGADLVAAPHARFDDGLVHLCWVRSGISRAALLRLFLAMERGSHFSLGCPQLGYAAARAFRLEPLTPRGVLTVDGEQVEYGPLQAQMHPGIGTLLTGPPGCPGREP

[3] = biological target: T1, Sphingosine kinase 2 (Homo sapiens); settings: at 1 µM
[4] = biological target: Casein kinase II subunit alpha (Homo sapiens) (UniProt P68400); settings: at 0.1 µM
[5] = biological target: Casein kinase II subunit alpha (Homo sapiens) (UniProt P68400); settings: at 1 µM
[6] = biological target: T2, Inhibitor of nuclear factor kappa-B kinase subunit alpha (Homo sapiens) (UniProt O15111); settings: at 0.1 µM
T2 sequence (whole entry): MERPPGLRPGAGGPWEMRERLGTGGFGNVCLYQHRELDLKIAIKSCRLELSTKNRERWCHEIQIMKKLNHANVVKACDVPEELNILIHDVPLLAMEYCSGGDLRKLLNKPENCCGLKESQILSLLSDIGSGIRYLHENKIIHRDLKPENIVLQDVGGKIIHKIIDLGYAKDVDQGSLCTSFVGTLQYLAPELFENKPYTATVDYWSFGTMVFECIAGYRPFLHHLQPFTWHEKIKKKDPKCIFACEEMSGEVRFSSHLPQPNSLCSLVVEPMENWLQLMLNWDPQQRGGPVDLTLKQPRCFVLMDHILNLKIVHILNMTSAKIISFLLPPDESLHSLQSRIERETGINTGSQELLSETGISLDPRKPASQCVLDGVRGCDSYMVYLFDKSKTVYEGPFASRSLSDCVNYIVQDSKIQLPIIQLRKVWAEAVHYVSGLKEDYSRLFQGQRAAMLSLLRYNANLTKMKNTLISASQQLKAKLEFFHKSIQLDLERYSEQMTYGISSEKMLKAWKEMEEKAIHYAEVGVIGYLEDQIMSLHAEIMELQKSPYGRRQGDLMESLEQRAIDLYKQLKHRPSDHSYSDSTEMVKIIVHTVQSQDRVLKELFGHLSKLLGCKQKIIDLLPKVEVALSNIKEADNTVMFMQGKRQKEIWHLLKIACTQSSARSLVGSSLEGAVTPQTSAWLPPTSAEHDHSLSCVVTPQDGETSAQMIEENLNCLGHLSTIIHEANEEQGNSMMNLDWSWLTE

[7] = biological target: T2, Inhibitor of nuclear factor kappa-B kinase subunit alpha (Homo sapiens); settings: at 1 µM
[8] = biological target: T3, Inhibitor of nuclear factor kappa-B kinase subunit beta (Homo sapiens) (UniProt O14920); settings: at 0.1 µM
T3 sequence (whole entry): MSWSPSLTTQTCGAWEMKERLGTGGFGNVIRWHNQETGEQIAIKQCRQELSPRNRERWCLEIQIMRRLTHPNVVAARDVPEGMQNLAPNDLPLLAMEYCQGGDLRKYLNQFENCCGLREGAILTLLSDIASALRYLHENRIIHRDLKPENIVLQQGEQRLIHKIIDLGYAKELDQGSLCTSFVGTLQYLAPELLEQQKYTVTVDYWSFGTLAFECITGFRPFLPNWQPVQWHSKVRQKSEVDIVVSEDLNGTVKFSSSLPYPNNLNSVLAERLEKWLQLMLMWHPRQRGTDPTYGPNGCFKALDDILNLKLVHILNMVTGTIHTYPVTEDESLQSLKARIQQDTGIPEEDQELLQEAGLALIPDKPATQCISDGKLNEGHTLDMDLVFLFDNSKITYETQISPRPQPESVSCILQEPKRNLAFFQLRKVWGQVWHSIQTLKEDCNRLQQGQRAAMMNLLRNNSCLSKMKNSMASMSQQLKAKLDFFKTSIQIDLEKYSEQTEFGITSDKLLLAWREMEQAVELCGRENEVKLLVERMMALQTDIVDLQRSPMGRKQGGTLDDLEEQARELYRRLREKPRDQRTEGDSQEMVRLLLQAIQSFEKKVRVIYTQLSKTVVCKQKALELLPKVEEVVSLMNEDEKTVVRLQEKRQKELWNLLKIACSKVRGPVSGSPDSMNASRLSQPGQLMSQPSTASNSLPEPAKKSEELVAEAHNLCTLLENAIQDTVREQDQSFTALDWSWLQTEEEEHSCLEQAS

[9] = biological target: T3, Inhibitor of nuclear factor kappa-B kinase subunit beta (Homo sapiens); settings: at 1 µM
[10] = biological target: T4, Inhibitor of nuclear factor kappa-B kinase subunit epsilon (Homo sapiens) (UniProt Q14164); settings: at 0.1 µM;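 note: mean inhibition of IKKε reported, from the GSK PKIS dataset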
T4 sequence (whole entry): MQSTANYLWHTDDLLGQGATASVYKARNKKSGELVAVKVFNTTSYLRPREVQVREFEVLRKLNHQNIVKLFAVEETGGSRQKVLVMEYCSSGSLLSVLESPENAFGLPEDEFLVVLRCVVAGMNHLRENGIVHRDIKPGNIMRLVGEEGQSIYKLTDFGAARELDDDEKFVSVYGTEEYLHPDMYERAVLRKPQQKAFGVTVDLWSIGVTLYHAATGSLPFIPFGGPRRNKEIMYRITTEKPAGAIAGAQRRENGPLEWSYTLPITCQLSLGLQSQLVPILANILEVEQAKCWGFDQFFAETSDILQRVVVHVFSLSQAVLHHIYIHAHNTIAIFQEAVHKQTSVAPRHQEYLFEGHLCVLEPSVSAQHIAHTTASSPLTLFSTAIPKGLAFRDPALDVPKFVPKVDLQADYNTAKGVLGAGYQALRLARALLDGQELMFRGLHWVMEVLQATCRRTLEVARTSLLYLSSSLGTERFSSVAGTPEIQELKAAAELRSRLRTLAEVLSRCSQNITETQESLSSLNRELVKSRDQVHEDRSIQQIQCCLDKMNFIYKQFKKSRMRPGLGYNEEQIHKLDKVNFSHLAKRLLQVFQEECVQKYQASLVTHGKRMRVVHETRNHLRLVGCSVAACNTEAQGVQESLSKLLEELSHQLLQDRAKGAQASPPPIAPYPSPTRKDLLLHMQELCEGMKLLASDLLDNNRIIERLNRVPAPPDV

Casein kinase II subunit alpha (Homo sapiens), sequence (P68400 whole entry, looked up): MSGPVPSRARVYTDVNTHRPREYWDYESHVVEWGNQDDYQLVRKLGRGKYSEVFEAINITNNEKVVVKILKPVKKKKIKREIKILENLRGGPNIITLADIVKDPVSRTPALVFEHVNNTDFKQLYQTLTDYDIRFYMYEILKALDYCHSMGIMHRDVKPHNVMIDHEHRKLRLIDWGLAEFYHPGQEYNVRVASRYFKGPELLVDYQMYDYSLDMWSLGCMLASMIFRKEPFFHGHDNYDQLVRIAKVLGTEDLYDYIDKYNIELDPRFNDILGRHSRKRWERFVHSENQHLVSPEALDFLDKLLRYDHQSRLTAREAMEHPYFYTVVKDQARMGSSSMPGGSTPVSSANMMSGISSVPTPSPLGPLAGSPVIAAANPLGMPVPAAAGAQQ
Sphingosine kinase 1 (Homo sapiens), sequence (Q9NYA1 whole entry): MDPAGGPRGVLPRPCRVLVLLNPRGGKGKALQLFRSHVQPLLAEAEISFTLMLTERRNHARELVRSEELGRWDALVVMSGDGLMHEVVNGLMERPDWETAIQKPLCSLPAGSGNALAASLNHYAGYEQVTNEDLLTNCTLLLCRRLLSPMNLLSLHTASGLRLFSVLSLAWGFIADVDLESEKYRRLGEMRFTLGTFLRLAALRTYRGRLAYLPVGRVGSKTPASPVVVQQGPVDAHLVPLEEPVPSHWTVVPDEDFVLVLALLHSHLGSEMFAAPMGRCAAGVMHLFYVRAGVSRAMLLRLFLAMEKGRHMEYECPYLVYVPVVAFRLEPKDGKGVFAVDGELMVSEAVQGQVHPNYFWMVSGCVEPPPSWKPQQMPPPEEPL

Q: Which inhibition [1] does the source give for `CCCN1CCCC(c2ccc(Nc3nc(Nc4cc(F)ccc4C(N)=O)c4cc[nH]c4n3)c(OC)c2)C1` (stereo not given) here?
A: Its inhibition is 3.56%.

Q: And the inhibition [2]?
A: Its inhibition is 1.62%.

Q: And the inhibition [3]?
A: Its inhibition is -1.24%.

Q: What about the inhibition [4] of the same compound?
A: Its inhibition is 33.5%.

Q: What about the inhibition [5] of the same compound?
A: Its inhibition is 66.2%.

Q: And the inhibition [6]?
A: Its inhibition is 6.24%.

Q: And the inhibition [7]?
A: The inhibition was 4.21%.

Q: And the inhibition [8]?
A: The inhibition was 8.08%.

Q: And the inhibition [9]?
A: Its inhibition is 4.25%.

Q: What about the inhibition [10] of the same compound?
A: Its inhibition is 4.93%.

From ChEMBL document CHEMBL1961873, “Compounds: GSK PKIS; Assays: Nanosyn kinase panel” (2012)
